Bioassay records deposited in PubChem by University of Kansas High Throughput Screening Laboratory.
mHTT CaM bind = inhibitors of human mutant huntingtin-calmodulin interaction; P42858; AlphaScreen His-mHTT/GST-CaM binding, luminescence; inhibition, % at 15 µM; 190,000 tested, 3.6% active; AID 1671202
Target sequence (P42858 whole entry, looked up, change not shown): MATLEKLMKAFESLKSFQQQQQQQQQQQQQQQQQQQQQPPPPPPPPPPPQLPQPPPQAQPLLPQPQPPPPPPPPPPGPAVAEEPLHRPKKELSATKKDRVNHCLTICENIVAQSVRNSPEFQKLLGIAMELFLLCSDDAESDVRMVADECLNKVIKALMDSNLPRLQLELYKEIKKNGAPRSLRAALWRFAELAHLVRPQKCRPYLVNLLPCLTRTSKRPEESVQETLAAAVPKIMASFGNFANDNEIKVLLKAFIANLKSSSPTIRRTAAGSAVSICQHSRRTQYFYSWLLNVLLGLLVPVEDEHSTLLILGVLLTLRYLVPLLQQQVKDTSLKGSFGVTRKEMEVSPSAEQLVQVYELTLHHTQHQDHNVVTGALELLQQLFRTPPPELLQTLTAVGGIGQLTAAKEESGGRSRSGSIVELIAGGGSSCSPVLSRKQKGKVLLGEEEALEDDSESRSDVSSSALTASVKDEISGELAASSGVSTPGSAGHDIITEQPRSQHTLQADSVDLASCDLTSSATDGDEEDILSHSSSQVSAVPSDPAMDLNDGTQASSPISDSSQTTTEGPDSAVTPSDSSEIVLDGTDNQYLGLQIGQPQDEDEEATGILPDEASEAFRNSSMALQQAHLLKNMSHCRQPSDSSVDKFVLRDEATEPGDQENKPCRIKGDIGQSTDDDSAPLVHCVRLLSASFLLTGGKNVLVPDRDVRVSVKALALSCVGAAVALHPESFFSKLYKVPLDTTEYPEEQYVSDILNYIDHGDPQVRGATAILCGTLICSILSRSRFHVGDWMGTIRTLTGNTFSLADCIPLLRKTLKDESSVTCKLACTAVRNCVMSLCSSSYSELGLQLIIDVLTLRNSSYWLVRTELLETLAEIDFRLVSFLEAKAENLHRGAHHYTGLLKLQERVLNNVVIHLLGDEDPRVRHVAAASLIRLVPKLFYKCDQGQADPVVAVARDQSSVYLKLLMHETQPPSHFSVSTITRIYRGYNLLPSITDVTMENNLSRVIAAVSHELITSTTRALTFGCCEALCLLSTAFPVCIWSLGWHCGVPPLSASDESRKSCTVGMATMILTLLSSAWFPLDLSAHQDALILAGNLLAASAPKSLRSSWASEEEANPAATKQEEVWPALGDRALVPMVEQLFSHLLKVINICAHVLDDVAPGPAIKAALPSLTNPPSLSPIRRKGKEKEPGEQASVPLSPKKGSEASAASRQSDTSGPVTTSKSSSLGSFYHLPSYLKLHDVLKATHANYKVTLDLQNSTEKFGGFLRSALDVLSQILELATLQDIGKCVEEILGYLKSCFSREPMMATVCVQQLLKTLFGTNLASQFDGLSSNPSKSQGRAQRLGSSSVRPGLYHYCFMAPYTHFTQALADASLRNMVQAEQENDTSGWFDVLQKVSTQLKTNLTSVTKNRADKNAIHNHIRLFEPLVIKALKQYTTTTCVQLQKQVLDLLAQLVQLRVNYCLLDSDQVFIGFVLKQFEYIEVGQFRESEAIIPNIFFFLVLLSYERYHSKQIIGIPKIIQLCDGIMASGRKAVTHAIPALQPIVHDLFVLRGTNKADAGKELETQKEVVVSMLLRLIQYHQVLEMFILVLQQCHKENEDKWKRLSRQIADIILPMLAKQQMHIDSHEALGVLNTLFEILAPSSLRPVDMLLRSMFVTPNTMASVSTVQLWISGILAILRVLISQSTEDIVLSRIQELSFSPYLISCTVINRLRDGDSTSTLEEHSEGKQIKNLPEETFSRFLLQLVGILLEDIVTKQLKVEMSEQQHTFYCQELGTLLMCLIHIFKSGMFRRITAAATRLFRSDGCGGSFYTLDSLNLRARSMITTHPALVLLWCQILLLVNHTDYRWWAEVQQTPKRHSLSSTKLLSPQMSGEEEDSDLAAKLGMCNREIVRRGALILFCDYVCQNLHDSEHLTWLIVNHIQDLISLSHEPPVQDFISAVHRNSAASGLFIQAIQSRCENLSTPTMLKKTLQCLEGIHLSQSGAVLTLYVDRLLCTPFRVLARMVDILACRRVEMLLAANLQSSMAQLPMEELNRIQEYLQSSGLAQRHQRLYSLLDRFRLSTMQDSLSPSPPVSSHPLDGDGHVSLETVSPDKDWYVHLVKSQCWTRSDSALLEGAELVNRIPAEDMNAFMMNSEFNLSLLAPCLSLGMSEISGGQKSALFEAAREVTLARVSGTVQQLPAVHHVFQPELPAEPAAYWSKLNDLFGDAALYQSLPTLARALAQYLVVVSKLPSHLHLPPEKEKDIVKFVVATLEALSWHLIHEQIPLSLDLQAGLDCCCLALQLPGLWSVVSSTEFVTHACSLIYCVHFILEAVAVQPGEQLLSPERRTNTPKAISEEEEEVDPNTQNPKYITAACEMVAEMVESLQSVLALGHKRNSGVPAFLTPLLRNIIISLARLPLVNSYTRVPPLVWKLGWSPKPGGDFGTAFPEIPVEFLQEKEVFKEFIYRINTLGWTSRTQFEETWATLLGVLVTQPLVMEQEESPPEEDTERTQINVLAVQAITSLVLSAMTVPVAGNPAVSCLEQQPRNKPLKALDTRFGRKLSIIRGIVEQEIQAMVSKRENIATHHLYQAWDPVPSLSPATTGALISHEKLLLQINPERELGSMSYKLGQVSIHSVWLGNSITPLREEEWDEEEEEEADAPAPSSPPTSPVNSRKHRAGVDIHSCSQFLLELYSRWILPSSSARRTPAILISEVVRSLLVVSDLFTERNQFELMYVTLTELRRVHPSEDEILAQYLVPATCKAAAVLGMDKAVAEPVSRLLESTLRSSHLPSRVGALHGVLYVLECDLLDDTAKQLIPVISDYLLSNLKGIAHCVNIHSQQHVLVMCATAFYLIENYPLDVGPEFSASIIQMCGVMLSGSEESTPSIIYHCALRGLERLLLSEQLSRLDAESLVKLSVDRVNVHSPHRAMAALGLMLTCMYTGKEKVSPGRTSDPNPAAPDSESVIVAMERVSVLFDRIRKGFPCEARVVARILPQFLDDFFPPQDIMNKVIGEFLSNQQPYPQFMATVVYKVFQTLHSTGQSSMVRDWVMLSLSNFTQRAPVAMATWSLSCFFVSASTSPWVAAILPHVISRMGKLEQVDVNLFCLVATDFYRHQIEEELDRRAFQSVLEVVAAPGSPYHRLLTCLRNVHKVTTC
Pf apPOL inh = Pf-apPOL DNA polymerase inhibition; Recombinant Pf-apPOL, molecular beacon fluorescence, 1.5 h; inhibition, % at 10 µM; 210,000 tested, 0.25% active
Hits are given with their value; 0 = inactive; - = not tested or not shown; ! = repeats disagree. This excerpt belongs to a sample that is enriched for hits. Rule as the data show it: active = inhibition above about 50%; inactive = the rest.

SMILES | mHTT CaM bind | Pf apPOL inh
COc1ccc(CN([C@H](C)C=O)S(=O)(=O)N(Cc2ccccc2)[C@H](C=O)C(C)C)cc1 | 97.1 | 0
COc1cccc(NC(=O)c2cc(NC(=O)c3ccccc3)cc(NC(=O)c3ccccc3)c2)c1 | 0 | 0
COc1ccccc1CN1CCc2nc(Nc3ccc(F)cc3F)ncc2C1 | 0 | 0
c1ccc2c(N3CCOCC3)nc(-c3ccncc3)nc2c1 | 61.0! | 0
Cc1ccc(NC=CC(=O)c2ccc(Cl)cc2)cc1C | 0 | 0
Cc1cc(C2CCCN2Cc2cc(Br)ccc2O)no1 (centres undefined) | 62.3 | 0
Cc1ccc(C(N)=NC(=NS(=O)(=O)c2ccccc2)c2ccccc2)cc1 | 0 | 0
CCc1ccccc1NS(=O)(=O)c1ccc(CN2C(=O)c3ccccc3C2=O)cc1 | 0 | 0
COc1cc(NC(=O)c2nc(-c3cccc(F)c3)n3c2CCCCC3)cc(OC)c1OC | 64.5 | 0
CC1CCCCC1N1C(=O)c2ccccc2C1C(=O)NC1CCCCC1 (centres undefined) | 52.0 | 0
O=C(Cn1nnc(N2CCCCC2)n1)NN=Cc1ccccn1 | - | 0
CCOC(=O)C1Oc2ccccc2C(C(=O)OC)=C1C(=O)OC (centres undefined) | 0 | 0
Cc1ccnc(N2CCC(C(=O)Nc3ccc(F)cc3C)CC2)n1 | 0 | 0
O=C(NCc1ccc2c(c1)OCO2)c1cc(-c2ccc(F)cc2)ns1 | 0 | 0
Cc1cc2c(cc1[N+](=O)[O-])OCCO2 | - | 0
Cc1cccc2oc(-c3cc(N=Cc4cc([N+](=O)[O-])cc([N+](=O)[O-])c4O)ccc3O)nc12 | 0 | 0
COc1cc(OC)c(/C=N/NC(N)=S)cc1Br | 0 | -
COc1ccccc1Nc1ncc(-c2cccs2)s1 | 0 | 0
CCOC(=O)c1cccc(NS(=O)(=O)c2ccc3[nH]c4c(c3c2)CCCC4)c1 | 95 | 0
O=C(OCc1ccccc1)C1C2C=CC3(CN(c4ccc(Cl)cc4)C(=O)C13)O2 (centres undefined) | 80 | 0
COCOCCn1cc(CN2CCS(=O)(=O)N(Cc3ccc(-c4ccc(F)cc4)cc3)C(C)C2=O)nn1 (centres undefined) | 63 | 0
CC1=C(C(=O)Nc2ccc(Cl)cc2)C(c2cccc(Br)c2)n2nnnc2N1 (centres undefined) | 0 | 0
O=[N+]([O-])C1=Cc2ccccc2OC1c1ccc(Cl)cc1Cl (centres undefined) | - | 0
O=C(c1ccccc1Cl)c1coc2ccc(Cl)cc2c1=O | 98.3 | 0
CC(C)CN1CCn2cc(C(=O)N3CCN(c4cccc(Cl)c4)CC3)nc2C1 | 86 | 0
SMILES | mHTT CaM bind | Pf apPOL inh
CCOc1ccc(CC(=O)Nc2cc(-c3cccnc3)no2)cc1 | 0 | 0
COc1ccccc1N1CCN(C(=O)CCC(=O)N2CCN(c3ccccc3OC)CC2)CC1 | 0 | 0
CC1(C)C2CCC1(C)C(OCC(O)CN1CCN(c3cccc(Cl)c3)CC1)C2 (centres undefined) | 99 | 0
COC(=O)c1ccccc1NC(=O)N1CCOc2ccc(Cl)cc21 | 0 | 0
COc1ccc(-c2nccc(C3CCCN(C(=O)c4ccccc4C)C3)n2)cc1 (centres undefined) | 0 | 0
CCOc1ccccc1C(=O)N1CCc2cc(OC)c(OC)cc2C1COc1ccc(OC)cc1 (centres undefined) | 0 | 0
O=C(Nc1ccc2c(c1)OCCO2)C1CCN(c2cc(N3CCCCC3)ncn2)CC1 | 0 | 0
COc1ccc(C2=CC(c3cc(OC)c(OC)c(OC)c3)n3ncnc3N2)cc1 (centres undefined) | 0 | 0
Cc1ccc(NC(=O)c2cc(S(=O)(=O)NCc3ccc(F)cc3)ccc2F)cc1 | 0 | 0
CN1CCN(C(=O)c2ccc(SCc3cccnc3)c([N+](=O)[O-])c2)CC1 | 0 | 0
O=C(CSc1nnc(-c2ccco2)c(-c2ccco2)n1)Nc1ccc2c(c1)OCO2 | 75 | 0
Cc1cc(C)c(O)c(N=Cc2cccc([N+](=O)[O-])c2O)c1 | 0 | 0
N=C1N=NC(c2ccccc2)=CS/C1=C\c1ccc(Cl)cc1 | 0 | 0
Cc1ccc(C2CCCN2C(=O)Cc2ccc(Cl)cc2)cc1 (centres undefined) | 58 | 0
CC(=NNc1nnc(-c2ccccc2)c(-c2ccccc2)n1)c1ccco1 | - | 0
O=C1NC(=Nc2cccc(Cl)c2Cl)S/C1=C\c1ccc(O)c(O)c1 | 83 | 0
COc1cc(OC)cc(C2=NC3(CCCC3)N(C(=O)c3ccc(OC)c(OC)c3)C2=S)c1 | 85 | 0
COc1ccccc1CN1CC(C(=O)N(C)C2CCN(C)CC2)CC1=O (centres undefined) | 0 | 0
C/C(=C1/C(=O)N(c2ccc([N+](=O)[O-])cc2)N=C1c1ccccc1)N(C)C | 53.3 | 0
CC(C)(C)c1ccc(O)c(C(C)(C)C)c1O | 98 | 0
N#CC1=C(N)OC2=C(C(=O)CC(c3ccccc3)C2)C1c1ccc(Cl)cc1 (centres undefined) | 0 | 0
O=C(Cc1csc(NC(=O)c2cnccn2)n1)Nc1nc2ccccc2s1 | 80 | 0
CCC(=O)Nc1cccc(-c2noc(C3CCCN(C(=O)c4ccccc4C)C3)n2)c1 (centres undefined) | 0 | 0
O=C(O)c1ccccc1Nc1cc(N2CCOCC2)c2noc3c2c1C(=O)c1ccccc1-3 | 0 | 0
Cc1ccc(NC(=O)N2CC3CCCN3c3ccccc32)cc1C (centres undefined) | 84.1 | 0
COCCNC(=O)c1nc(-c2ccc(Cl)cc2)n2c1CCCCC2 | 0 | 0
N=C1NC(=O)/C(=C/c2ccc(Cl)cc2Cl)S1 | 0 | 56
